These results are taken from PubChem BioAssay (NCI).

Some test systems named below: DU-145 prostate; K-562 leukemia; MALME-3M melanoma; MDA-MB-231 breast; RXF 393 renal; SF-268 CNS; SF-295 CNS; SF-539 CNS; UACC-257 melanoma; M14 melanoma.
What all share (experiment): NCI-60 one-dose screen, 48 h (100 = growth as untreated, 0 = no growth, -100 = all killed)

Where “and” joins values, the source holds several entries; their conditions need not be identical. Equal entries are not always repeated. The panel holds about 83,000 compounds, 20% with a hit somewhere; the sample as a whole holds those more often.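 For each line, cells grew in 96-well plates with the test compound present at a single concentration for 48 hours.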 A number with no mark means an inactive call. Calls of active or inactive are those of the source. How the source made its calls: active means growth percent below 10; inactive means the rest.

As to `O=C1C2=C(Nc3cc([N+](=O)[O-])ccc3N2)OC1c1c2ccccc2cc2ccccc12` (stereo unspecified), the growth was 74.6% in the assay on DU-145 prostate (10 µM unless noted); 21.6% in the assay on K-562 leukemia (10 µM unless noted); 97.9% in the assay with MALME-3M melanoma (10 µM unless noted); 65.8% with MDA-MB-231 breast (10 µM unless noted); 65.1% in the assay with RXF 393 renal (10 µM unless noted); 33.2% in the assay with SF-268 CNS (10 µM unless noted). The growth in the assay with SF-295 CNS (10 µM unless noted) was 57.5%; with SF-539 CNS (10 µM unless noted), 58.8%; in the assay with UACC-257 melanoma (10 µM unless noted), 74.4%.
For `O=C(Nc1ccc(F)cc1)ON=C1CCCCC1`, the growth was 106% [100 µM] in the assay on DU-145 prostate (10 µM unless noted); 79.6% [100 µM] with K-562 leukemia (10 µM unless noted); 108% [100 µM] in the assay with MALME-3M melanoma (10 µM unless noted); 101% [100 µM] in the assay on MDA-MB-231 breast (10 µM unless noted); 102% [100 µM] in the assay on RXF 393 renal (10 µM unless noted); 96.3% [100 µM] in the assay with SF-268 CNS (10 µM unless noted). The growth is 100% [100 µM] in the assay on SF-295 CNS (10 µM unless noted), 93.5% [100 µM] in the assay on SF-539 CNS (10 µM unless noted) and 98.8% [100 µM] in the assay on UACC-257 melanoma (10 µM unless noted).
Take `O=C(O)c1c(Cl)c(Cl)c(Cl)c(Cl)c1-c1c2cc(I)c(=O)c(I)c-2oc2c(I)c(O)c(I)cc12`: the growth with DU-145 prostate (10 µM) was 93.5% and 95.2% and 112%; with DU-145 prostate (100 µM) it was 59%; with K-562 leukemia (10 µM) it was 112% and 113% and 92.3%; in the assay with K-562 leukemia (100 µM) it was -33.1% (active); in the assay on MALME-3M melanoma (10 µM) it was 110% and 56.4%; in the assay with MALME-3M melanoma (100 µM), -11.9% (active). In addition, the growth in the assay with MDA-MB-231 breast (10 µM) is 94.7% and 102% and 104%; in the assay with MDA-MB-231 breast (100 µM), -39.7% (active); in the assay with RXF 393 renal (10 µM), 92.5% and 90.9% and 57.7%; in the assay on RXF 393 renal (100 µM), -78.9% (active); with SF-268 CNS (10 µM) it was 88.2% and 78.4% and 96.9%; in the assay with SF-268 CNS (100 µM) it was 19.8%. Besides, the growth in the assay with SF-295 CNS (10 µM) was 100% and 98.8% and 96.3%; in the assay with SF-295 CNS (100 µM) it was 15.3%; in the assay on SF-539 CNS (10 µM) it was 95.4% and 96.5% and 77.9%; in the assay on SF-539 CNS (100 µM), -67.5% (active); with UACC-257 melanoma (10 µM), 115% and 117% and 90.6%; with UACC-257 melanoma (100 µM), 22.9%. Moreover, the growth with M14 melanoma (10 µM) is 104% and 95.6% and 119%; with M14 melanoma (100 µM) it was 69.7%.
On to `CCCCCC(CCCCC)C(=O)O`, for which the growth is 119% with DU-145 prostate (10 µM unless noted); 99.8% with K-562 leukemia (10 µM unless noted); 119% in the assay on MALME-3M melanoma (10 µM unless noted); 105% in the assay with MDA-MB-231 breast (10 µM unless noted); 135% in the assay with RXF 393 renal (10 µM unless noted); 104% with SF-268 CNS (10 µM unless noted). The growth in the assay on SF-295 CNS (10 µM unless noted) was 108%; in the assay on SF-539 CNS (10 µM unless noted), 104%; in the assay on UACC-257 melanoma (10 µM unless noted), 116%.
Take `COc1ccc2nc3cc(Cl)ccc3c(NCCNc3c4ccc(Cl)cc4nc4ccc(OC)cc34)c2c1`: the growth was -95.4% (active) in the assay on DU-145 prostate (10 µM unless noted); -52.7% (active) in the assay on K-562 leukemia (10 µM unless noted); -77.4% (active) in the assay on MALME-3M melanoma (10 µM unless noted); -78.9% (active) with MDA-MB-231 breast (10 µM unless noted); -93% (active) with RXF 393 renal (10 µM unless noted); -82.6% (active) with SF-268 CNS (10 µM unless noted). Moreover, the values for the growth with SF-295 CNS (10 µM unless noted), in the assay on SF-539 CNS (10 µM unless noted) and in the assay with UACC-257 melanoma (10 µM unless noted) were -93.2% (active), -85.5% (active) and -89.6% (active), respectively.
Take `O=C(Nc1ccccc1)Oc1c(Cl)c(Cl)c(Cl)c(Cl)c1Cl`: the growth was 110% and 101% in the assay with DU-145 prostate (10 µM unless noted); 101% and 93.9% with K-562 leukemia (10 µM unless noted); 89% and 104% in the assay with MALME-3M melanoma (10 µM unless noted); 88.2% and 94.2% in the assay on MDA-MB-231 breast (10 µM unless noted); 113% and 110% in the assay on RXF 393 renal (10 µM unless noted); 94.2% and 98.8% in the assay on SF-268 CNS (10 µM unless noted). Moreover, the growth in the assay with SF-295 CNS (10 µM unless noted) was 97.4% and 91.8%; with SF-539 CNS (10 µM unless noted), 99.7% and 90.6%; with UACC-257 melanoma (10 µM unless noted), 109% and 103%.
Consider `O=C(Nc1c(Cl)cccc1Cl)Oc1cccc2cccnc12`, for which the growth is 82.5% with DU-145 prostate (10 µM); 49.1% in the assay with DU-145 prostate (100 µM); 11.3% in the assay on K-562 leukemia (10 µM); 11.1% in the assay on K-562 leukemia (100 µM); 52.8% in the assay with MALME-3M melanoma (10 µM); 47.5% with MALME-3M melanoma (100 µM). The growth with MDA-MB-231 breast (10 µM) was 49.5%; in the assay on MDA-MB-231 breast (100 µM), 20.4%; with RXF 393 renal (10 µM), 73.3%; in the assay on RXF 393 renal (100 µM) it was 64.4%; in the assay with SF-268 CNS (10 µM), 51.4%; with SF-268 CNS (100 µM), 21.7%. The growth in the assay with SF-295 CNS (10 µM) was -11.3% (active); in the assay on SF-295 CNS (100 µM), 19.6%; with SF-539 CNS (10 µM) it was 28.2%; with SF-539 CNS (100 µM) it was 22.9%; with UACC-257 melanoma (10 µM unless noted), -8.59% [100 µM] (active); with M14 melanoma (10 µM), 40%. For the same compound, in the assay on M14 melanoma (100 µM), the growth was 12.3%.
As to `O=C1NC(=O)/C(=C/C=C/c2ccccc2)S1`, the growth is 50.3% in the assay with DU-145 prostate (10 µM unless noted); 31.1% in the assay on K-562 leukemia (10 µM unless noted); 60.2% with MALME-3M melanoma (10 µM unless noted); 82.5% in the assay with MDA-MB-231 breast (10 µM unless noted); 66.3% in the assay on RXF 393 renal (10 µM unless noted); 31.8% in the assay on SF-268 CNS (10 µM unless noted). In addition, the growth in the assay on SF-295 CNS (10 µM unless noted) is 14.3%; in the assay on SF-539 CNS (10 µM unless noted), -6.41% (active); in the assay with UACC-257 melanoma (10 µM unless noted), 45.1%.
Take `COc1ccc(-c2cscc2N)cc1`: the growth was 83.3% in the assay on DU-145 prostate (10 µM); 69.8% in the assay with DU-145 prostate (100 µM); 54.4% in the assay on K-562 leukemia (10 µM); 22.9% in the assay on K-562 leukemia (100 µM); 138% in the assay on MALME-3M melanoma (10 µM); 66.9% in the assay on MALME-3M melanoma (100 µM). Also, the growth is 55.3% in the assay on MDA-MB-231 breast (10 µM); 50.8% in the assay with MDA-MB-231 breast (100 µM); 106% with RXF 393 renal (10 µM); 89.5% in the assay on RXF 393 renal (100 µM); 91% in the assay on SF-268 CNS (10 µM); 41.3% with SF-268 CNS (100 µM). In addition, the growth in the assay with SF-295 CNS (10 µM) is 54.1%; with SF-295 CNS (100 µM), 40.9%; in the assay with SF-539 CNS (10 µM), 78.7%; with SF-539 CNS (100 µM) it was 44.3%; with UACC-257 melanoma (10 µM unless noted) it was 41.2% [100 µM]; in the assay with M14 melanoma (10 µM), 76.1%. In addition, the growth in the assay with M14 melanoma (100 µM) was 43.4%.
Take `Cc1ccc2nc(C[n+]3ccc4ccccc4c3)ccc2c1`: the growth with DU-145 prostate (10 µM unless noted) is 76%; with K-562 leukemia (10 µM unless noted), 44.2%; with MALME-3M melanoma (10 µM unless noted), 61.2%; in the assay on MDA-MB-231 breast (10 µM unless noted) it was 73.5%; in the assay with RXF 393 renal (10 µM unless noted), 93.6%; in the assay with SF-268 CNS (10 µM unless noted), 70.4%. Besides, the growth in the assay with SF-295 CNS (10 µM unless noted) was 59%; with SF-539 CNS (10 µM unless noted), 71.9%; in the assay on UACC-257 melanoma (10 µM unless noted) it was 24.9%.
